The supplement of paper PMC8728848
The entries come from a sample that favours the strongest signals as a whole.

Legend:
Experiment in all cases: glycan array binding signal (z-score within array); higher = stronger binding
Conditions in all cases: glycan notation: IUPAC condensed, linker removed
[1] = molecular target: GlcNAc(b1-2)[GlcNAc(b1-4)]Man(a1-3)[GlcNAc(b1-2)Man(a1-6)]Man(b1-4)GlcNAc(b1-4)GlcNAc
Outline: (§1)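 Columns mapping to the same glycan were averaged after glycan names were converted to IUPAC-condensed notation. The data come from 3228 arrays in the Consortium for Functional Glycomics database, limited to those with an available protein sequence. Binding is reported as a within-array Z-score averaged across arrays of one protein sequence and across linkers.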

GlcNAc(b1-3)Gal(b1-4)Glc = molecular target: GlcNAc(b1-3)Gal(b1-4)Glc
Outline: as §1

GlcNAc(b1-4)GlcNAc = molecular target: GlcNAc(b1-4)GlcNAc
Outline: as §1

[2] = molecular target: GlcNAc(b1-4)[GlcNAc(b1-6)]GalNAc
Outline: as §1

[3] = molecular target: Man(a1-2)Man(a1-2)Man(a1-3)Man
Outline: as §1

[4] = molecular target: Man(a1-2)Man(a1-3)[Man(a1-2)Man(a1-6)]Man(a1-6)[Man(a1-2)Man(a1-2)Man(a1-3)]Man
Outline: as §1

Neu5Ac(a2-3)Gal = molecular target: Neu5Ac(a2-3)Gal
Outline: as §1

[5] = molecular target: Neu5Ac(a2-3)Gal(b1-3)GlcNAc(b1-2)Man(a1-3)[Neu5Ac(a2-3)Gal(b1-3)GlcNAc(b1-2)Man(a1-6)]Man(b1-4)GlcNAc(b1-4)GlcNAc
Outline: as §1

[6] = molecular target: Neu5Ac(a2-3)Gal(b1-3)[Fuc(a1-4)]GlcNAc(b1-3)Gal(b1-4)[Fuc(a1-3)]GlcNAc
Outline: as §1

Neu5Ac(a2-3)Gal(b1-4)Glc = molecular target: Neu5Ac(a2-3)Gal(b1-4)Glc
Outline: as §1

[7] = molecular target: Neu5Ac(a2-3)[Neu5Ac(a2-6)]GalNAc
Outline: as §1

Neu5Ac(b2-6)GalNAc = molecular target: Neu5Ac(b2-6)GalNAc
Outline: as §1

B1: FimA (Actinomyces oris) (protein)
chain: MHHHHHHSSGVDLGTENLYFQSNAETPNYGNIKTDATGSLVIHKHLTGGGKDIGTPTGTAQNADDKGPAVEGVVFTAYPITDINLKDPAGWDTISNLSRTGVPDSACANPAAPTLGAHQFGTPKVSPATTKEGLATITEMPVQAYLVCETTTPGDIVQKAKPFVVTIPHPNTAAGADGQWIYDVNVYPKNEAIDVDKTIQAQKLNGYGVGSLIKFPVESTAPTLDAKSFYKYFQLKDTLDERLSEVTATDVSLEGTPLQPTDYKVETKQQTVTVTFTAEGLKKIKAAPGKKVSAVFQGKVTKAGNGAITNRAQVISDTLYAEQPPTPETPPTDPENPPTSDEVISRWGDLSIKKVDTHQQGQTKAGLQGAQFQLYKAKNAYANTCSNEKEGAPIAINGQTTLTTDAQGAIDIKGLFISDSIDGADRDNQVNAMERCYVLVETKAPAGYVLPAGNGAATPVKVKAGEETTDNVTVENTKQSVPGLPLTG
[1]
  glycan array binding signal (z-score): -0.403
GlcNAc(b1-3)Gal(b1-4)Glc
  glycan array binding signal (z-score): -0.311
GlcNAc(b1-4)GlcNAc
  glycan array binding signal (z-score): -0.621
[2]
  glycan array binding signal (z-score): -0.564
[3]
  glycan array binding signal (z-score): 4.88
[4]
  glycan array binding signal (z-score): -0.88
Neu5Ac(a2-3)Gal
  glycan array binding signal (z-score): -0.143
[5]
  glycan array binding signal (z-score): -0.233
[6]
  glycan array binding signal (z-score): 0.196
Neu5Ac(a2-3)Gal(b1-4)Glc
  glycan array binding signal (z-score): -0.06
[7]
  glycan array binding signal (z-score): 0.518
Neu5Ac(b2-6)GalNAc
  glycan array binding signal (z-score): -0.85
